Inconclusive results are not listed. The source made the active and inactive calls. Calls come from the whole dose curve. Square brackets hold non-standard residues; d marks the D form. Peptide text beside a SMILES is read from it. * marks the point of attachment. Nle = CCCC[C@H](N)C(=O)O; Cbz = O=C(OCc1ccccc1)*; CH2Cl = ClC*
Experiment: Confirmatory qHTS for VERO E6 Cytotoxicity Assay: Counterscreen for SARS-CoV-2 CPE Assay (AID 1508605); note: nearly all actives have a fitted effect of over 60% in size; for activity change, negative = cytotoxic: % is set by controls: 0 for no effect and ±100 for the full control effect
Settings: cell viability luminescence; series mostly up to 20 µM; activity change, negative = cytotoxic: at the top concentration
Potency is the fitted concentration of half-maximal effect.

Compound	Potency	activity change, negative = cytotoxic
CN1CCN(c2ccc(C(=O)Nc3n[nH]c4ccc(Cc5cc(F)cc(F)c5)cc34)c(NC3CCOCC3)c2)CC1	3.55 µM (active)	
C/C1=C\CCC2=CC(OC2=O)C(C)(C)/C=C/C1=O (stereo unspecified)		-24.5% (inactive)
Nc1ncnc2c1c(-c1ccc(Oc3ccccc3)cc1)nn2[C@@H]1CCCNC1	8.91 µM (active)	
CC[C@H](NC(=O)[C@H](CS(=O)(=O)CC1CC1)N[C@@H](c1ccc(F)cc1)C(F)(F)F)C(=O)C(=O)NC1CC1		-1.16% (inactive)
CC(C)C[C@H](NC(=O)CNC(=O)OCc1ccccc1)C(=O)N[C@@H](Cc1ccccc1)C(=O)CCl (Cbz-Gly-Leu-Phe-CH2Cl)		-30.4% (inactive)
CONC(=O)Nc1ccc(-c2sc3c(c2CN(C)Cc2ccccc2)c(=O)n(-c2ccccc2)c(=O)n3Cc2c(F)cccc2F)cc1		-7.38% (inactive)
CCCC[C@@H](C=O)NC(=O)[C@H](CC(C)C)NC(=O)[C@H](CC(C)C)NC(C)=O (Ac-Leu-Leu-[Nle]-aldehyde)		-5.12% (inactive)
Cc1cc2cc(Oc3ccnc(Nc4cccc(CS(=O)(=O)NCCN(C)C)c4)n3)ccc2[nH]1	11.2 µM (active)	
O=C(NCc1ccccc1)[C@H](Cc1ccccc1)NC(=O)[C@H]1O[C@@H]1C(=O)NCCc1ccc(O)cc1		-4.16% (inactive)
O=C1Nc2nc(-c3c(O)cccc3OCC3CC3)cc([C@@H]3CCCNC3)c2CO1		-26.6% (inactive)
CCCCNc1ncc2c(-c3ccc(CN4CCN(C)CC4)cc3)cn(C3CCC(O)CC3)c2n1 (stereo unspecified)	3.16 µM (active)	

Experiment: Confirmatory qHTS for activators (rescue) of SARS-CoV-2 Cytopathic Effect (CPE) (AID 1508606); note: nearly all actives have a fitted effect of over 70% in size; for CPE rescue (activation): 0% is about no effect
Settings: Vero E6 SARS-CoV-2 CPE rescue, viability luminescence; series mostly up to 20 µM; CPE rescue (activation): at the top concentration

Compound	Potency	CPE rescue (activation)
CCC[C@@H](NC(=O)N1C(=O)C(CC)(CC)[C@@H]1Oc1ccc(C(=O)N2CCN(C)CC2)cc1)c1ccc2c(c1)OCO2	11.2 µM (active)	
CC1OC2OC3C(OCC(O)C3O)OC(=O)C34CCC(C)(C)CC3C3=CCC5C6(C)CC(O)C(OC7OC(CO)C(O)C(O)C7OC7OCC(OC(=O)CC(C)(O)CC(=O)OC1C(OC1OCC(O)C(O)C1O)C2O)C(O)C7O)C(C)(CO)C6CCC5(C)C3(C)CC4O (stereo unspecified)		-12.1% [at 10 µM] (inactive)
CC#C[C@@H](CC(=O)O)c1ccc(OCc2cccc(-c3ccc(C(F)(F)F)cc3)c2)cc1	11.2 µM (active)	
COc1ccccc1N1CCN(CC[C@@](C)(C(=O)C2CCCCC2)c2ccccc2)CC1	10 µM (active)	
Cc1ncc(NC(=O)c2ccc(CN3CCN(C)CC3)c(C(F)(F)F)c2)cc1Nc1nccc(-c2cccnc2)n1	10 µM (active)	
CCC(C)C(=O)OC1C(C)C2(O)C(C=C(CO)CC3(O)C(=O)C(C)=CC32)C2C(C)(C)C12OC(=O)C(C)C (stereo unspecified)		12.6% [at 10 µM] (inactive)
CC/C(=C(/CC)c1ccc(O)c(CN(CC)CC)c1)c1ccc(O)c(CN(CC)CC)c1	8.91 µM (active)	
Cc1ccc(NCCN(C)CCNc2ccnc3cc(Cl)ccc23)c2c(=O)c3ccccc3sc12		-8.78% [at 10 µM] (inactive)
Cc1cccc(/C=N/Nc2cc(N3CCOCC3)nc(OCCc3ccccn3)n2)c1	0.0142 µM (active)	
Cc1cc(C)c(CNC(=O)c2cc(-c3ccc(N4CCN(C)CC4)nc3)cc3c2c(C)cn3C(C)C)c(=O)[nH]1	10 µM (active)	
C[C@@H]1O[C@@H](O[C@@H]2[C@@H](O)[C@H](O[C@@H]3[C@@H](O)[C@@H](O)[C@H](O[C@H]4[C@H](OC(=O)[C@]56CCC(C)(C)C[C@H]5C5=CCC7[C@@]8(C)C[C@H](O)[C@H](O[C@@H]9O[C@@H](C)[C@H](O)[C@@H](O)[C@H]9O)[C@@](C)(CO)C8CC[C@@]7(C)[C@]5(C)C[C@H]6O)O[C@H](C)[C@H](O)[C@@H]4O)O[C@H]3C)OC[C@H]2O)[C@H](O)[C@H](O)[C@H]1O (stereo partly specified)	0.602 µM (active)	
CCCN1CCN(c2ccc(C(=O)NC3(C(=O)NCC#N)CCCCC3)cc2)CC1	1 µM (active)	
CC(=O)c1c(OCCN2CCCCC2)c(OCCC(C)c2ccc(F)cc2)c2oc(C)nc2c1C (stereo unspecified)	10 µM (active)	
Cc1nnc(-c2ccc(-c3ccc(C(=O)Nc4ccc(O)c(N5CCN(C)CC5)c4)cc3)c(C)c2)o1	8.91 µM (active)	
CN(C)c1nc(NC2CCC(NCCc3ccc(Br)cc3OC(F)(F)F)CC2)nc2ccccc12 (stereo unspecified)		-11% (inactive)
CNCc1ccc(-c2cc(-c3nc(-c4ccc(S(=O)(=O)C(C)C)cc4)cnc3N)on2)cc1	1.78 µM (active)	
COc1cc(-n2cnc3cc(-c4ccc(Cl)cc4)sc3c2=O)ccc1OCCN1CCCC1	3.55 µM (active)	
CCCCCCCCC(=O)N[C@H](CN1CCCC1)[C@H](O)c1ccc2c(c1)OCCO2	8.91 µM (active)	

Compound	Potency	CPE rescue (activation)
CCN(CC)CCCS(=O)(=O)N[C@H](CCc1ccccc1)c1nc(Cc2ccc(Br)cc2)no1	11.2 µM (active)	
CCCC[C@@H](C=O)NC(=O)[C@H](CC(C)C)NC(=O)OCc1ccccc1	0.355 µM (active)	
CCOc1ccc(-c2nc(-c3cccc4c3CCC4NCCO)no2)cc1OCC (stereo unspecified)	11.2 µM (active)	
CC1(C)CC[C@]23CO[C@@]4(CCC5[C@@]6(C)CC[C@H](O[C@@H]7OC[C@H](O[C@@H]8O[C@H](CO)[C@@H](O)[C@H](O)[C@H]8O[C@@H]8OC[C@@H](O)[C@H](O)[C@H]8O)[C@H](O)[C@H]7O[C@@H]7O[C@H](CO)[C@@H](O)[C@H](O)[C@H]7O)[C@@](C)(CO)C6CC[C@@]5(C)[C@]4(C)C[C@H]2O)[C@@H]3C1 (stereo partly specified)		13.9% [at 6.64 µM] (inactive)
COc1cc(NC(=O)Nc2cccc(CNC(=O)O[C@H]3CCOC3)c2)ccc1-c1cnco1		-1.53% (inactive)
CC1=CC2OC3CC(O)[C@@](C)(C34CO4)[C@@]2(C)C(O)C1=O (stereo partly specified)		18% [at 40 µM] (inactive)
CN1CCN(c2ccc(C(=O)Nc3n[nH]c4ccc(Cc5cc(F)cc(F)c5)cc34)c(NC3CCOCC3)c2)CC1		-17.6% (inactive)
C/C1=C\CCC2=CC(OC2=O)C(C)(C)/C=C/C1=O (stereo unspecified)	10 µM (active)	
Nc1ncnc2c1c(-c1ccc(Oc3ccccc3)cc1)nn2[C@@H]1CCCNC1		-5.36% (inactive)
CC[C@H](NC(=O)[C@H](CS(=O)(=O)CC1CC1)N[C@@H](c1ccc(F)cc1)C(F)(F)F)C(=O)C(=O)NC1CC1	0.112 µM (active)	
CC(C)C[C@H](NC(=O)CNC(=O)OCc1ccccc1)C(=O)N[C@@H](Cc1ccccc1)C(=O)CCl (Cbz-Gly-Leu-Phe-CH2Cl)	1 µM (active)	
CONC(=O)Nc1ccc(-c2sc3c(c2CN(C)Cc2ccccc2)c(=O)n(-c2ccccc2)c(=O)n3Cc2c(F)cccc2F)cc1		19.2% (inactive)
CCCC[C@@H](C=O)NC(=O)[C@H](CC(C)C)NC(=O)[C@H](CC(C)C)NC(C)=O (Ac-Leu-Leu-[Nle]-aldehyde)	2 µM (active)	
Cc1cc2cc(Oc3ccnc(Nc4cccc(CS(=O)(=O)NCCN(C)C)c4)n3)ccc2[nH]1		-4.16% (inactive)
O=C(NCc1ccccc1)[C@H](Cc1ccccc1)NC(=O)[C@H]1O[C@@H]1C(=O)NCCc1ccc(O)cc1	0.141 µM (active)	
O=C1Nc2nc(-c3c(O)cccc3OCC3CC3)cc([C@@H]3CCCNC3)c2CO1	11.2 µM (active)	
CCCCNc1ncc2c(-c3ccc(CN4CCN(C)CC4)cc3)cn(C3CCC(O)CC3)c2n1 (stereo unspecified)		-15.9% (inactive)

Source: PubChem BioAssay (NCATS)
